HCMV inh: blocks human cytomegalovirus replication; HFF cells, HCMV-luciferase reporter, 72 h; hits give low values; activity change, negative = inhibition, % at 57.5 µM; 410,000 tested, 4.5% active; in the data active = activity change below about -60%; inconclusive = no clear call, values can overlap the other calls; inactive = above about -39%
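Inhibition of viral replication was scored as loss of reporter luminescence in HFFs infected with HCMV-luciferase (MOI 1 PFU/cell) for 72 h; compounds tested at 2 doses, normalized to buffer and Salinomycin controls.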
MARV entry inh: inhibitors of Marburg virus binding or cell entry. Marburg virus pseudotyped entry inhibition, cell reporter. Potency, µM (highest dose often 37.8 µM), inactives show at the top dose activity change, negative = inhibition, usual class: inhibitors. 300,000 tested, 1.8% active. AID 540276; calls by dose curve; tested in HEK293 cells; note: potency is the fitted concentration of half-maximal effect
HCV inh: inhibitors of hepatitis C virus infection | 340,000 tested, 3.4% active | Potency, µM (titrated, usually from 41.8 µM), for the others: at the top dose activity change, negative = inhibition, most hits filed as inhibitors | AID 651820 | Huh7.5.1 HCVcc-Cre infection, luciferase reporter, 44 h; note: potency is the fitted concentration of half-maximal effect
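Reporter virus HCVcc-Cre (~0.5 moi) infects cells exposed to compound; seeding density 1,000 cells/well with 4 h settling beforehand. Luminescence, 15 sec read, taken 44 h post-infection following a 15 min RT substrate incubation.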
Pf growth 48h: inhibits P. falciparum growth in the first generation, 48 h | P. falciparum luciferase growth in erythrocytes, 48 h | Potency, µM (series often up to 28.7 µM), without a hit: at the top dose activity change, negative = inhibition, hits mostly inhibitors | 310,000 tested, 5.9% active; note: potency is the fitted concentration of half-maximal effect
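Luminescence readout; reporter = integrated firefly luciferase in P. falciparum. RBC culture at 2% hematocrit, 0.1% parasitemia final, 37 C/5% CO2; decreased signal taken as growth inhibition.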
Lassa entry inh: inhibitors of Lassa virus binding or cell entry | Potency, µM (doses to about 37.9 µM), for inactives: top-dose activity change, negative = inhibition, usual class: inhibitors | 300,000 tested, 1.2% active | Lassa virus pseudotype entry inhibition, cell reporter; calls by dose curve; tested in HEK293 cells; note: potency is the fitted concentration of half-maximal effect; nearly all actives have a fitted effect of over 50% in size
Pf growth 96h: inhibits malaria parasite growth, 96 h | AID 504834 | P. falciparum luciferase reporter growth, 96 h | 320,000 tested, 6.9% active | Potency, µM (highest dose often 28.7 µM), inactives show at the top dose activity change, negative = inhibition, usual class: inhibitors; note: potency is the fitted concentration of half-maximal effect
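Luminescence readout: decreased luciferase signal marks inhibited growth of reporter-expressing P. falciparum in infected red cells (2% hematocrit, 0.05% parasitemia final), exposed to compound two generations (96 h, 37 C, 5% CO2).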
Numbers without * were called inactive; ? = inconclusive; · = no result given; [ ] = remark or other dose. This is a sample that favours compounds with a hit; in the whole collection about 14% have one here. Unless noted, calls come from the whole dose curve; as a rule, active = well fitted inhibition curve with a large enough effect; inconclusive = small, poorly fitted or top-dose-only effect, or another doubt; inactive = no such curve, though single readings can be large or run the other way. % is set by controls: 0 for no effect and ±100 for the full control effect.

SMILES	HCMV inh	MARV entry inh	HCV inh	Pf growth 48h	Lassa entry inh	Pf growth 96h
COc1ccc(-c2nc3c4ccccc4n(CC(=O)N4CCN(c5ccc(F)cc5)CC4)c(=O)n3n2)cc1	36	·	·	·	-23%[46.1 µM]	·
COC1CC(C)C(OC)c2cc(O)cc(c2O)NC(=O)C(C)=CC=CC(C)C(OC(N)=O)C(C)=CC(C)C1OC (stereo not drawn)	-99*	3.5µM*	?	·	?	·
O=C(CCC1N=C2c3ccccc3N=C(SCc3ccc(F)cc3)N2C1=O)N1CCN(c2ccccc2)CC1 (stereo not drawn)	-18	25%[46.1 µM]	·	·	12%[46.1 µM]	·
CCOc1ccccc1N1CCN(C(=O)CCNS(=O)(=O)c2ccccc2F)CC1	-28	-28%	?	-9%	1%	-14%
CCc1ccc2oc(C(=O)NCCc3ccc(OC)c(OC)c3)cc(=O)c2c1	-39	-24%[46.1 µM]	·	·	-22%[46.1 µM]	·
COc1ccc(-c2cn[nH]c2-c2ccc(OC)cc2O)cc1	-65*	-20%[46.1 µM]	?	9.3µM*	?	12µM*
CC1=CC(C)C(=O)N(CCN2CCOCC2)C(C)=C1 (stereo not drawn)	-23	·	·	·	·	·
CC(C)c1ccc(N2C(=O)CC(Sc3ncccn3)C2=O)cc1 (stereo not drawn)	-9	·	14%	3%	·	2.1µM*
COc1ccc(OCC(O)CNC2CCCC2)cc1 (stereo not drawn)	49	1%[46.1 µM]	-3%	4%	0%[46.1 µM]	-27%
Fc1cccc(Nc2nc(Cl)nc(Cl)n2)c1	-21	·	17%	3%	·	2%
CC(C)COP(=O)(c1ccc(N(C)C)cc1)C(O)c1ccccc1 (stereo not drawn)	-3	18%[46.1 µM]	10%	-5%	5%	-17%
FC(F)(F)c1ccc2c(c1)N(CCCN1CCN(CCCl)CC1)c1ccccc1S2	-73*	20µM*	?	9.3µM*	?	·
COc1c(C)c2c(c(O)c1CC=C(C)CCC(=O)OCCN1CCOCC1)C(=O)OC2	·	·	·	9.5µM*	·	-20%
CCOc1ccc(CCNC(=O)c2ccc(Cl)c(S(=O)(=O)N3CCOCC3)c2)cc1OCC	-25	?	?	12µM*	-22%	?
O=C(NCCc1ccc(F)cc1)c1ccc(Cl)c(S(=O)(=O)N2CCOCC2)c1	?	·	?	9.3µM*	·	12µM*
COc1ccc(-c2nn(-c3ccccc3)cc2C(N)=O)cc1OC	9	·	10%	42%	·	15µM*
CC1CC(C)CN(C(=O)CCNC(=O)c2ccccc2Cl)C1 (stereo not drawn)	4	12%[46.1 µM]	12%	0.93µM*	17%[46.1 µM]	0.47µM*
Cc1ccc(N2C(=O)c3ccccc3C2C(=O)c2ccc(O)cc2O)cc1 (stereo not drawn)	-17	?	-3%	3%	?	-20%
COc1ccccc1Cn1cc(C(=O)c2ccc(C)cc2)c(=O)c2cc3c(cc21)OCCO3	-11	-15%[46.1 µM]	·	·	?	·
FC(F)(F)c1cccc(Cc2noc(CN3CCCCC3c3ccccn3)n2)c1 (stereo not drawn)	-35	?	-7%	?	-20%[46.1 µM]	?
c1ccc(CNc2nc(-c3ccccc3)nc3ccccc23)cc1	?	?	?	?	22%[46.1 µM]	-91%
Cc1cc(NC(=O)c2cc(-c3ccccc3)on2)no1	-14	?	13%	53%	20%	44%
C/C(=N\N=C(N)N)c1ccc(C)c(C)c1	52	·	-18%	9.3µM*	·	12µM*
O=[N+]([O-])c1ccc(N(CC(O)CN2CCCCC2)S(=O)(=O)c2ccccc2)cc1 (stereo not drawn)	-64*	-14%[46.1 µM]	?	5%	-3%[46.1 µM]	-4%
COc1cc(C(=O)N(C(C)C)C2CCCCC2)cc(OC)c1OC	-8	·	·	·	·	·
SMILES	HCMV inh	MARV entry inh	HCV inh	Pf growth 48h	Lassa entry inh	Pf growth 96h
CCn1cc(C(=O)OCC(=O)Nc2cc(OC)cc(OC)c2)c(=O)c2ccc(C)nc21	-37	3%[46.1 µM]	·	·	?	·
CCOC(=O)C1=C(N)N2C(=O)C(C)SC2=C(C(=O)OC)C1c1cccc(OC)c1 (stereo not drawn)	-86*	·	6%	·	·	312%
CCOC(=O)c1c(NC(=S)NC)sc2c1CC(C)(C)SC2	-15	1%[46.1 µM]	?	4.1µM*	12%[46.1 µM]	-102%
CCCCc1ccc(CC(=O)O)cc1	26	14%	9%	23%	0%	17%
CCOC(=O)c1ccc2c(c1)N(Cc1ccc(F)cc1Cl)C(=O)c1ccccc1S2(=O)=O	3	·	·	·	?	·
Cc1cc2c(cc1C)C(c1ccccc1Br)CC(=O)N2 (stereo not drawn)	34	?	0%	-21%	?	-28%
COc1ccccc1N(C)C(=O)Cn1c(=O)oc2cc(S(=O)(=O)N3CCCC3)ccc21	-38	-5%[46.1 µM]	·	·	-7%[46.1 µM]	·
CC(C)=CCOc1ccc([C@@H]2COc3c(ccc4c3C=CC(C)(C)O4)C2)c(O)c1	?	·	4.5µM*	·	·	·
CCOC(=O)Cn1c(=O)oc2cc(S(=O)(=O)NCc3cccs3)ccc21	-4	·	13%	·	·	13µM*
Cc1cccc(C(=O)N2CCc3cc(CNS(=O)(=O)c4ccc(Cl)s4)ccc32)c1	-4	·	·	·	-27%[46.1 µM]	·
NCC12CC3CC(C1)CC(c1ccc(Br)cc1)(C3)C2	-1	·	13µM*	0%	·	8%
COc1ccc([C@@H]2C[C@H]3CN(c4ccccc4)C(=O)[C@]34CCCN24)c(OC)c1OC	-37	·	24%	?	·	7%
COc1ccc(C(C)(NC(C)=O)c2nc(/C=C/c3ccccc3)cs2)cc1 (stereo not drawn)	-1	·	·	·	·	·
CC1(C(=O)NS(=O)(=O)c2ccc3c(c2)CCO3)CCN1C(=O)COc1ccc(Cl)cc1 (stereo not drawn)	-14	·	·	·	·	·
COc1cc(OC)cc(C(=O)N2CCN(C(=O)c3ccc(OC)c(OC)c3)CC2)c1	3	8%	-6%	-15%	0%	?

Screening results: PubChem, National Center for Advancing Translational Sciences (NCATS)
